We go through 15 molecules from PubChem BioAssay.

SMILES strings stand for the structures. For part of these data: Potency and affinity values are given separately. The source made the active and inactive calls.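 The calls were made as follows, unless noted: active = calcium signal ratio cut to more than 3 SD under the fully stimulated control mean yet still positive, in both repeats and the primary screen; inactive = the rest.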

Test [1] has as its system TRPC4 beta (transient receptor potential cation channel C4), mouse. The test is described as follows: activators of mouse TRPC4 channel, confirmation, cell-based, Fluo4 calcium, HEK293 TRPC4beta/mu-opioid, duplicates, 10 µM (AID 2426;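 active = fluorescence ratio normalized to control raised more than 50% in primary screen plus both repeat runs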;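 as to activation: percent rise of integrated ratio over buffer wells lacking compound which define 0%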). To be noted: Fluo4 calcium fluorescence, at 10 µM; active compounds read high.
The subject of test [2] is transient receptor potential cation channel C4 beta (TRPC4), mouse. The test is described as follows: activators of mouse TRPC4 channel, confirmation, cell-based, second round, Fluo4, HEK293 TRPC4beta/mu-opioid, 1 µM (AID 2461;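 active = primary screen active and over 50% activation in each of two duplicate runs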). Particulars: Fluo4 calcium fluorescence, at 1 µM; active compounds read high.
Test [3] relates to TRPC4 (transient receptor potential cation channel C4 beta), mouse. The test is described as follows: positive allosteric modulators of mouse TRPC4, confirmation, cell-based, second round, Fluo-4, HEK293 TRPC4beta/mu-opioid, 1 µM (AID 2554;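 active = primary screen hit whose fluorescence ratio, in both repeats, exceeds the weak agonist control mean by 3 SD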). To be noted: DAMGO EC20, Fluo-4 calcium flux, at 1 µM; active compounds read high. In general terms: Calcium assays in cells follow changes in intracellular calcium, usually with a dye or a luminescent sensor.

Test [4] concerns TRPC4 beta (transient receptor potential cation channel C4), mouse. The test is described as follows: positive allosteric modulators of mouse TRPC4, confirmation, cell-based, Fluo-4, HEK293 TRPC4beta/mu-opioid (AID 2555;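 active = primary screen hit whose calcium fluorescence ratio, in both repeats, exceeds the weak agonist control mean by 3 SD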). To be noted: DAMGO EC20, Fluo-4 calcium flux, at 10 µM; active compounds read high.
The target in test [5] is Short transient receptor potential channel 4 (Mus musculus) (UniProt Q9QUQ5). Briefly: inhibitors of mouse TRPC4 channel, confirmation, cell-based, Fluo4, HEK293 TRPC4beta/mu-opioid (AID 2636;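 active = calcium signal cut by more than 3 SD below the full-agonist control yet still positive, in both repeats and the earlier primary screen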). To be noted: DAMGO, Fluo4 calcium flux, at 10 µM; active compounds read high.
Test [6] has the same target. The test is described as follows: inhibitors of mouse TRPC4 channel, confirmation, cell-based, second round, Fluo4, HEK293 TRPC4beta/mu-opioid, 1 µM (AID 2637). To be noted: Fluo4 calcium flux, DAMGO, at 1 µM; active compounds read high.
For test [7] the target is unchanged. Briefly: mouse TRPC4 channel activators, dose response, cell-based, HEK293 TRPC4/mu-opioid, Fluo-4 calcium (AID 434937;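 active = primary screen activator hit with a dose response curve and TRPC4 channel activation at any tested dose; inactive = no activation, no dose response, or not a primary hit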).
Test [8] shares this target. Briefly: TRPC4 positive allosteric modulators, dose response, cell-based, HEK293 TRPC4/mu-opioid, Fluo-4 calcium, EC20 DAMGO (AID 434941;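 active = earlier screen potentiator hit that boosts the TRPC4 ion channel at some dose, with a dose response; inactive = no potentiation, no dose response, or not a prior hit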;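 also: calcium entry triggered by an EC20 dose of DAMGO at the co-expressed mu-opioid receptor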).
Test [9] shares this target. Briefly: mouse TRPC4 channel inhibitors, dose response, cell-based, HEK293 TRPC4/mu-opioid, Fluo-4 calcium (AID 434942;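 active = primary screen inhibitor hit that blocks the TRPC4 channel at some tested dose, yielding a dose curve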).
The target of test [10] is Short transient receptor potential channel 6 (Mus musculus) (UniProt Q61143). Briefly: inhibition of mouse TRPC6 channel, confirmation, selectivity assay for TRPC4 inhibitor project, cell-based, HEK293, membrane potential dye, duplicate (AID 434948;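 active = active in primary screen and both duplicates, each dropping signal beyond three positive-control SD with fluorescence still positive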). To be noted: HEK293 TRPC6, membrane potential dye fluorescence, at 10 µM, stimulated with maximal-effect acetylcholine; active compounds read high.

Test [11] shares this target. Briefly: activation of mouse TRPC6 channel, confirmation, selectivity assay for TRPC4 activator project, cell-based, HEK293, membrane potential dye, duplicate (AID 434950;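 active = membrane potential signal rise above negative control mean plus 3 SD in both duplicates, also active in the earlier TRPC4 screen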;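 as to activation: 0% = buffer only wells and 100% = acetylcholine maximal-effect wells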). To be noted: HEK293 TRPC6, membrane potential fluorescence, at 10 µM; active compounds read high.
For test [12] the target is unchanged. Briefly: TRPC6 potentiation by TRPC4 potentiator hits, confirmation, selectivity assay for TRPC4 potentiator project, HEK293 cells, membrane potential dye, duplicate (AID 434952;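 active = compound raising the membrane signal above positive-control mean plus 3 SD in both repeats, and a primary screen hit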). To be noted: HEK293 TRPC6, membrane potential dye fluorescence, at 10 µM, maximal acetylcholine added after compound; active compounds read high.
In test [13] the target is Short transient receptor potential channel 4 (Mus musculus) (UniProt Q9QUQ5). Briefly: calcium flux activators in TRPC4/5HT1a cells, counter-screen for TRPC4 activator project, cell-based, second counter screen, HEK293 TRPC4/5HT1a, Fluo-4 (AID 434977;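 active = calcium signal rise above buffer-control mean plus 5 SD in both duplicates, and also a hit in the primary screen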;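 as to activation: plate controls were assay buffer for no effect and maximal serotonin response for full effect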). Particulars: Fluo-4 calcium flux, at 10 µM; active compounds read high.
The nature of test [14]: calcium flux inhibitors in TRPC4/5HT1a cells, confirmation, counter-screen for TRPC4 inhibitor project, cell-based, second counter screen, HEK293 TRPC4/5HT1a, Fluo-4 (AID 434978;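 active = primary screen active whose calcium signal fell more than 3 SD beyond the full-serotonin control mean in both duplicate plates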;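 as to outcome: serotonin given first at submaximal then at maximal dose after compound preincubation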). Particulars: Fluo-4 calcium flux, at 10 µM, serotonin added to trigger calcium flux; active compounds read high.
Test [15] has as its system TRPC4 (mouse), co-expressed with 5HT1a in HEK293. The test is described as follows: calcium flux potentiators in TRPC4/5HT1a cells, confirmation, counter-screen for TRPC4 potentiator project, cell-based, second counter screen, HEK293 TRPC4/5HT1a, Fluo-4 (AID 434979;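 active = signal rise over 3 SD above mean of control wells given weak agonist, in both repeats and first screen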). To be noted: Fluo-4 calcium flux, at 10 µM, serotonin added at its EC20 dose; active compounds read high.
The nature of test [16]: calcium flux activation in mu-opioid HEK293 cells, confirmation, counter-screen for TRPC4 activator project, cell-based, HEK293 mu-opioid receptor line (AID 449723;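 active = hit in primary screen, with calcium signal over 5 SD above buffer well mean in both duplicates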;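 also: counter screen cells carry the mu-opioid receptor alone and lack TRPC4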). Particulars: Fluo-4 calcium fluorescence, at 10 µM; active compounds read high.
Test [17] is described as follows: calcium flux enhancement in mu-opioid HEK293 cells, confirmation, counter-screen for TRPC4 allosteric potentiator project, cell-based, HEK293 mu-opioid receptor line (AID 449724;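 active = calcium signal rise more than 3 SD above the low-dose agonist control mean, in both duplicate plates and the primary screen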;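 also: HEK293 cells carrying mu-opioid receptor only with no TRPC4 channel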). To be noted: Fluo-4 calcium flux, at 10 µM, compound added before EC20 DAMGO stimulus; active compounds read high.

Short transient receptor potential channel 6 (Mus musculus), sequence (Q61143 whole entry, looked up): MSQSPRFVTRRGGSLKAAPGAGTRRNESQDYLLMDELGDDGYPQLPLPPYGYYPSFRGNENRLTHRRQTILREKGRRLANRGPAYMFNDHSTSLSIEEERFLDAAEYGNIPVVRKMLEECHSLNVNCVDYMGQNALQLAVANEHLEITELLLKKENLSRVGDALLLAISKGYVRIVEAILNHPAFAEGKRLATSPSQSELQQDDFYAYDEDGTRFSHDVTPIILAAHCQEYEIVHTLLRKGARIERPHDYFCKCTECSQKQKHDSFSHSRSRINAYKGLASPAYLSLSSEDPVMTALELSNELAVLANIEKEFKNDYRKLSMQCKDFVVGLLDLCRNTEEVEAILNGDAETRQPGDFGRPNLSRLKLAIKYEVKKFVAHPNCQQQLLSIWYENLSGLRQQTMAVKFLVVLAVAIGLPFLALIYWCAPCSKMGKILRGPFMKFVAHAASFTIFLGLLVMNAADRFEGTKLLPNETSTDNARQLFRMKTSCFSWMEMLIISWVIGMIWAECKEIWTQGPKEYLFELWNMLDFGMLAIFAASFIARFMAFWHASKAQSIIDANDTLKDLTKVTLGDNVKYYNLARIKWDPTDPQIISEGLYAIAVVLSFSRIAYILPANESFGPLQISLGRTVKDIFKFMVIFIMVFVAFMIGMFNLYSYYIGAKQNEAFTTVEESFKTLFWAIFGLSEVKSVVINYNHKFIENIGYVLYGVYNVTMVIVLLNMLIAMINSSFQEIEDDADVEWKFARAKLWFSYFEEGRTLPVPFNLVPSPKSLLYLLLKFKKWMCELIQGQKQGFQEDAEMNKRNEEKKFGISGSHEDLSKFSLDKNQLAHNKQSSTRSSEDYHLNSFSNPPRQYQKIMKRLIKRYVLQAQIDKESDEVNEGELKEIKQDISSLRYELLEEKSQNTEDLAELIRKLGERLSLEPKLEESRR
Short transient receptor potential channel 4 (Mus musculus), sequence (Q9QUQ5 whole entry, looked up): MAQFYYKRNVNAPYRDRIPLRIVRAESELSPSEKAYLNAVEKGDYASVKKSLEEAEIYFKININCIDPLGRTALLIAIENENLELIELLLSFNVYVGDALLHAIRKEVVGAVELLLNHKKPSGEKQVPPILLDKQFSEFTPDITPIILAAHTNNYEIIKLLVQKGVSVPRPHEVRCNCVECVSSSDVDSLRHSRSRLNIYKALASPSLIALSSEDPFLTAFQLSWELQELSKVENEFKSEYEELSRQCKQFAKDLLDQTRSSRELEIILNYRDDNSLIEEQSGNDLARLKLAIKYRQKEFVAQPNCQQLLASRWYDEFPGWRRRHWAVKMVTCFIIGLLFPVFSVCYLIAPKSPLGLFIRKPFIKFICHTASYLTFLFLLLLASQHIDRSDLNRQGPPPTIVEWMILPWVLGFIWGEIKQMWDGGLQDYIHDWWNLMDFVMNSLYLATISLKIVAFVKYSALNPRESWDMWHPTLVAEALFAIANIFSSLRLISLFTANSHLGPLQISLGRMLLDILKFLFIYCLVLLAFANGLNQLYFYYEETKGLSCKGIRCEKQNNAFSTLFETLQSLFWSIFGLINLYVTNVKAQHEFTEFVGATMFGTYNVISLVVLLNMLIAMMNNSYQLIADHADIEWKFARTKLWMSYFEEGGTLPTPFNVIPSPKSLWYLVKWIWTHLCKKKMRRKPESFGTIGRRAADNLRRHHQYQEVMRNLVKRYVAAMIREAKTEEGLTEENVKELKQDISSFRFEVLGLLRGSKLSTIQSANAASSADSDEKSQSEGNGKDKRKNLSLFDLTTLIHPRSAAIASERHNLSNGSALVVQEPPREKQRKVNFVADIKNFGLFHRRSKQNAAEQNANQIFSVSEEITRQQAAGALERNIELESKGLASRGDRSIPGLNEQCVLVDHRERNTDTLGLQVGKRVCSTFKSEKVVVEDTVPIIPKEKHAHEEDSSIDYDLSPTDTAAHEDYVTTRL

For `NN=C1c2cc([N+](=O)[O-])ccc2-c2ccc([N+](=O)[O-])cc21`, the outcome in test [1], in [2], in [3], in test [4], in [5] and in [6] was inactive. Moreover, the outcome in [7], in test [8], in test [9], in test [10], in test [11] and in [12] was inactive. The outcome in test [13], in test [14], in test [15], in test [16] and in test [17] was inactive.

In the case of `CCN(C(=O)c1cnc(NC(C)C)cc1C(F)(F)F)c1ccc(Cl)cc1Cl`, the outcome in test [1], in test [2], in test [3], in [4], in test [6] and in test [7] was inactive. Besides, the outcome in [8], in test [9], in [10], in test [11], in test [12] and in test [13] was inactive. Moreover, the result in [15], in test [16] and in test [17] was inactive. The inhibition was 91% (active) in [5] and 44.8% (active) in [14].

Take `OC1(c2ccc(Cl)cc2)CN(c2ccccc2)C2=[N+]1CCS2` (stereo not given): the result in test [1], in [2], in [3], in test [4], in test [5] and in test [6] was inactive. The outcome in test [7], in [8], in test [9], in test [10], in [12] and in test [13] was inactive. In addition, the outcome in test [14], in [15], in [16] and in [17] was inactive. Further, the activation in test [11] is 38% (active).

Regarding `COc1ccc(OC)c(NC(=O)COC(=O)Cc2ccc(-c3ccccc3)cc2)c1`, the result in test [1], in test [2], in [3], in test [4], in test [5] and in test [6] was inactive. Besides, the result in [7], in [8], in test [9], in [10], in [11] and in test [12] was inactive. The result in test [13], in [14], in test [16] and in test [17] was inactive. Further, in test [15], the potentiation was 31.8% (active).

Take `O=C(C1CCCN(Cc2cccc(Cl)c2)C1)N1CCCCC1` (stereo not given): the outcome in test [1], in [2], in test [3], in test [4], in test [5] and in test [6] was inactive. For the same molecule, the result in test [7], in [8], in [9], in test [10], in test [11] and in test [12] was inactive. In addition, the outcome in test [13], in [14], in [15], in [16] and in test [17] was inactive.

On to `O=C(c1coc2ccc(O)c(CN3CCOCC3)c12)C1CC1`, for which the result in test [1], in test [2], in test [3], in test [4], in test [5] and in test [6] was inactive. The result in test [7], in test [8], in test [9], in test [10], in [11] and in test [12] was inactive. For the same molecule, the result in [13], in test [14], in [15], in [16] and in test [17] was inactive.

`COc1ccccc1C(=O)NNC1=C(C(=O)C(F)(F)F)CCC1`: the activation in test [1] is 58% (active); in test [13] it was 11% (active). Besides, the outcome in [2], in test [3], in test [4], in test [5], in [6] and in [7] was inactive. Also, the result in [8], in [9], in test [10], in test [11], in [12] and in test [14] was inactive. The result in test [15], in [16] and in [17] was inactive.

Consider `Cc1ccc(C)c(N(CC(=O)NC2CCCC2)C(=O)c2csnn2)c1`, for which the result in test [1], in test [2], in test [3], in test [4], in [5] and in test [6] was inactive. For the same molecule, the outcome in [7], in test [8], in test [9], in [10], in test [12] and in test [13] was inactive. Moreover, the result in test [14], in test [15], in test [16] and in test [17] was inactive. Moreover, in test [11], the activation was 30% (active).

Turning to `c1cnc(N2CCN(c3cnccn3)CC2)nc1`, the result in test [1], in test [2], in [3], in test [4], in test [5] and in test [6] was inactive. The outcome in test [7], in test [8], in test [9], in test [10], in [11] and in test [12] was inactive. Also, the result in [13], in test [14], in test [15], in test [16] and in [17] was inactive.

As for `CSc1ncccc1C(=O)OCC(=O)N(CC(C)C)c1c(N)n(Cc2ccccc2)c(=O)[nH]c1=O`, the outcome in test [1], in [2], in test [3], in test [4], in [5] and in [6] was inactive. The result in [7], in test [8], in [9], in [10], in test [11] and in [12] was inactive. Also, the result in test [13], in test [14], in [15], in test [16] and in [17] was inactive.

As for `Oc1c(Br)cc(Br)c(/C=N/n2c(-c3ccccc3)n[nH]c2=S)c1Br`, the result in test [1], in test [2], in test [3], in [5], in test [6] and in [7] was inactive. Also, the result in test [8], in test [9], in test [10], in [11], in test [12] and in test [13] was inactive. Further, the outcome in [14], in test [15], in test [16] and in test [17] was inactive. The potentiation in [4] is 18% (active).

Take `CC[n+]1c(/C=C/Nc2ccccc2)sc2ccccc21`: the outcome in test [1], in [2], in test [3], in test [4], in [5] and in [6] was inactive. Also, the outcome in test [7], in test [8], in test [9], in [10], in [11] and in [12] was inactive. The result in [13], in test [14], in test [15], in test [16] and in test [17] was inactive.

For `CCOC(=O)C1=C(CNCCc2ccc(Cl)cc2)NC(=O)NC1c1cccc([N+](=O)[O-])c1` (stereo not given), the result in test [1], in [2], in [3], in test [4], in test [5] and in [6] was inactive. The outcome in test [7], in [8], in test [9], in [10], in test [11] and in test [12] was inactive. Moreover, the result in test [13], in test [14], in test [15], in test [16] and in test [17] was inactive.

As to `Cc1ccc(C)n1-c1ncc(Br)cn1`, the outcome in test [1], in test [2], in test [3], in test [5], in test [6] and in test [7] was inactive. Moreover, the outcome in [8], in [9], in [10], in test [11], in test [12] and in test [13] was inactive. Moreover, the result in test [14], in [16] and in [17] was inactive. Also, the figures for the potentiation in test [4] and in test [15] were 10% (active) and 31.9% (active), respectively.

For `CCCCC(=O)Nc1cccc2c1C(=O)N(c1ccccc1)C2=O`, the outcome in [1], in test [2], in [3], in test [4], in test [5] and in test [6] was inactive. Moreover, the outcome in test [7], in [8], in [9], in [10], in test [11] and in test [12] was inactive. The outcome in test [13], in [14], in test [15], in test [16] and in test [17] was inactive.

The inhibition is the percentage by which the read-out fell short of the control.
